# Bioassay records (PubChem BioAssay)
# Many of the other results were omitted from the sample, so hits are more common in it than they were.
# TTR transcr act: activators of transthyretin transcription | 1.3% of 92,000 active | AID 1117267 | SH-SY5Y TTR promoter Gaussia luciferase, luminescence; 100% = recombinant luciferase protein wells | activation, % at 16.7 µM;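 active means activation above the mean of all tested compounds plus 3 SD, cut at about 9.5% in these data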;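 further: cells exposed to compounds for one day before reading; 0% = median of all test compound wells on the plate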
# HuH7 TTR inh: decreases TTR transcription in HuH7 cells in activator counter-screen; shares compounds with TTR transcr act; HuH7 TTR promoter-Gaussia luciferase reporter, luminescence; inhibition, % at 16.7 µM; 4% of 1,100 active;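 active means average inhibition above the solvent-only control wells' mean plus 3 SD, cut at about 15% in these data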;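 further: 0% = cells with DMSO only and 100% = cells with inhibitor control FD; inhibitors lower well luminescence so higher value means more inhibition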
# TTR up confirm: human TTR transcription activation, confirmation; activation, % at 16.7 µM; SHSY5Y TTR promoter Gaussia luciferase, luminescence; 100% = purified Lucia enzyme wells, no cells; shares compounds with TTR transcr act; 1,100 tested, under 10 active;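 active means mean activation above a set limit taken from the earlier primary screen, cut at about 11% in these data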;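 further: 0% = DMSO-treated cells and 100% = recombinant Lucia luciferase without cells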
# Numbers without * were called inactive.
SMILES,TTR transcr act,others
CCCC1CCC2(CCCN2CCOC(=O)Nc2cccc(Cl)c2)CC1 (stereo unspecified),-1,
COC(=O)C[C@H]1CC[C@@H]2[C@@H](COc3ccc(NS(=O)(=O)c4ccccc4Cl)cc3C(=O)N2C)O1,-2,
COc1ccccc1C(=O)NC1CCCCN(Cc2ccc(C)cc2)C1=O (stereo unspecified),3,
Cc1cc(SCC(=O)O)nc2ccccc12,30*,HuH7 TTR inh=-2;TTR up confirm=1
COc1ccc(-n2nc(C(=O)NCC(=O)NCc3ccco3)c3ccccc3c2=O)cc1,0,
NC1=NS(=O)(=O)Nc2ccccc21,-1,
CC(C)CN1C(=O)C[C@]2(C(=O)N(C)c3ccc(NC(=O)C(C)(C)C)cc32)C1c1ccccc1 (stereo partly specified),0,
C[n+]1cc(C(O)(c2ccccc2)c2ccccc2)n2ccccc21,0,
COc1cccc(C2CC(=O)Nc3cc(OC)c(OC)cc32)c1 (stereo unspecified),0,
COC(CNC(=O)[C@H](Cc1ccccc1)NC(C)(C)C(=O)NC1CCCCC1)OC,-2,
C=CCN(C)C(C#CCCCC)c1ccccc1 (stereo unspecified),1,
COc1ccc([N+](=O)[O-])c(OC)c1C(=O)NC(=O)Nc1nc(C)cc(C)n1,6,
N/C(=N\OC(=O)c1ccc(F)cc1)c1ccccc1,0,
Cn1c2ccccc2c2ncn(Cc3ccco3)c(=O)c21,-1,
CCOc1ccc(C(=O)NC2CCN(C(=O)NCc3ccccc3)CC2)cc1,-1,
CCN(c1ccccc1)S(=O)(=O)c1ccc(Cl)nc1,19*,HuH7 TTR inh=-4;TTR up confirm=1
OCc1nc2ccccc2n1CC(O)Cn1ccc2ccccc21 (stereo unspecified),-5,
O=C(NCCc1c[nH]c2ccccc12)OCc1cn(Cc2cc(F)ccc2F)nn1,-1,
O=C(COCc1ccccc1)NC1CCCCN(Cc2ccc(Cl)cc2)C1=O (stereo unspecified),1,
FC(F)(F)Oc1cccc(Cn2ccc3ccc(-c4ccc5ccn(Cc6ccccc6)c5c4)cc32)c1,0,
CC1(c2nnnn2Cc2ccccc2)CCSCC(=O)N1Cc1cccs1 (stereo unspecified),0,
COCc1cc(C)nc2sc(C(=O)Nc3ccccc3C)c(N)c12,2,
COc1ccc(/C=N/n2c(C)nnc2C)c(OC)c1OC,10*,HuH7 TTR inh=-6;TTR up confirm=0
CC(CCCCCCCCC(=O)O)N(CCO)C(=O)OC(C)(C)C (stereo unspecified),10*,HuH7 TTR inh=-5;TTR up confirm=0
CCCC[C@H](C(=O)N(C)c1cccc(OC)c1)[C@@H](O)c1ccc(C(C)=O)cc1,-1,
SMILES,TTR transcr act,others
O=C(CCC(=O)c1cccs1)OCC(=O)c1ccccc1F,2,
CCCCCc1ccc(NC(=O)O[C@@H]2CC[C@@]34CCCN3C(=O)CCC[C@H]4C2)cc1,-2,
COc1ccc(C(C)(C)C)cc1S(=O)(=O)NCC1CCCO1 (stereo unspecified),1,
CCOC(=O)C1C[C@@H](O)C=CC1=O (stereo partly specified),0,
O=C(CSc1ncccn1)N1CCN(Cc2ccccc2)CC1,15*,HuH7 TTR inh=7;TTR up confirm=-1
Cc1cccc(N2CCN(C(=O)c3cc(S(=O)(=O)N(C)C)ccc3Cl)CC2)c1C,2,
COC(=O)[C@@]12CCCCN1[C@H](c1ccc(-c3ccc(C(C)=O)cc3)cc1)[C@H]1C(=O)N(C)C(=O)[C@H]12,-2,
C[C@@H]1CCN(C2CC2)S(=O)(=O)c2ccc(N3CCC[C@H]3CO)cc2O1,0,
CCOc1cc(C(=O)NCCCNC(=O)c2cc(OCC)c(OCC)c(OCC)c2)cc(OCC)c1OCC,12*,HuH7 TTR inh=-29;TTR up confirm=0
COCCCNC(=O)C[C@H]1C(=O)N(Cc2ccc(OC)cc2)C2=CCCCC[C@@]21C(=O)OC,7,
Cc1ccccc1NC(=O)CCCSc1nc2ccccc2s1,12*,HuH7 TTR inh=-16;TTR up confirm=0
Cc1ccccc1CN1CCN(S(=O)(=O)c2cccc3nsnc23)CC1,12*,HuH7 TTR inh=-17;TTR up confirm=1
CCc1c(C2(O)CCCCC2)[nH]c2cnccc12,13*,HuH7 TTR inh=-4;TTR up confirm=0
CCOC(=O)Cc1csc(NC(=O)COc2ccc3c(c2)CCC3)n1,14*,HuH7 TTR inh=-24;TTR up confirm=0
Cn1c(=O)c2c(ncn2CC(O)CNc2ccc(F)cc2)n(C)c1=O (stereo unspecified),16*,HuH7 TTR inh=-11;TTR up confirm=0
Cc1c(C(=O)Nc2ccc(-c3nnc4n3CCCCC4)cc2)oc2c1ccc1ccccc12,-2,
c1nc(NCC2CCOC2)c2cc(-c3ccc4c(c3)OCO4)ccc2n1 (stereo unspecified),-2,
COC(=O)C[C@H]1CC[C@@H]2[C@H](COc3ccc(NC(=O)c4ccccc4OC)cc3C(=O)N2C)O1,-1,
COCCSc1ccccc1C(=O)N1CCCC(C)C1 (stereo unspecified),21*,HuH7 TTR inh=-26;TTR up confirm=0
Cc1ccc(NC(=O)CSc2nnc(CN3CCOCC3)n2-c2ccccc2)cc1,-1,
N#C/C(=C\c1cccc(Br)c1)C(=O)N1CCCCC1,0,
CCN(CCC(=O)Nc1cc(OC)ccc1OC)Cc1ccccc1,3,
CCC(CO)Oc1cc(NCc2ccncc2)c2ncn(C(C)C)c2c1 (stereo unspecified),4,
CC1=C(C(=O)N2CCOCC2)CC(CC(=O)NCC2CCCCC2)C(=O)N1CCC1=CCCCC1 (stereo unspecified),2,
CCCCOCCCNC(=O)C[C@H]1C[C@@]2(C(=O)OC)C(=C[C@H](C3CCCC3)O[C@@H]2C)N(Cc2ccco2)C1=O,0,
SMILES,TTR transcr act,others
O=C1CSC(=S)N1c1ccccc1,2,
COc1ccc(N=Cc2c[nH][nH]c2=O)cc1,-1,
COC(=O)[C@]12C[C@H](CC(=O)N3CCSCC3)C(=O)N(CCc3ccc(OC)c(OC)c3)C1=C[C@H](COCc1ccccc1)O[C@@H]2C,-1,
CCN1C(=O)[C@H]2[C@H]3CN=C(SCc4ccc(Cl)cc4)N3[C@@](Cc3ccccc3)(C(=O)OC)[C@H]2C1=O,-2,
Cc1cccc(NS(=O)(=O)c2ccc3c(c2)NC(=O)CC(=O)N3)c1,13*,HuH7 TTR inh=-11;TTR up confirm=-1
O=C(OCC#CCSc1nnc(-c2ccc(F)cc2)o1)c1ccc(F)cc1,-1,
CN(CCc1ccccc1)C(=O)c1cccc(NC(=O)Cc2cccc(NC(=O)C3CCN(C(=O)C4CCCCC4)CC3)c2)c1,-2,
COCCn1c(SCC(=O)Nc2cccc(S(N)(=O)=O)c2)nc2ccccc21,4,
CCC[C@H]1[C@@H](N(C)Cc2ccccc2)CC[C@@]23CCCN2C(=O)CCC[C@@H]13,1,
CCN(CC(=O)Nc1c(F)cccc1F)C(=O)c1c(-c2ccccc2Cl)noc1C,-1,
CC(C)NC(=O)N(C)C[C@H]1Oc2ccc(NC(=O)Cn3cnnn3)cc2C(=O)N([C@H](C)CO)C[C@@H]1C,0,
CN(C)[C@@H]1CCN(c2ccc3c(c2)OCCCN(C2CC2)S3(=O)=O)C1,0,
